CF NFkB block = inhibitors of cystic fibrosis induced NF-kB | KKLEB NF-kB-GFP reporter, PAF-induced, GFP fluorescence overnight | inhibition, % at 5 µM | 0.86% of 360,000 active;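 active means at least 50% inhibition at 5 µM, scaled per plate between neutral and stimulator controls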;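 further: PAF is a Pseudomonas aeruginosa culture filtrate used as stimulus; plate controls were PAF-stimulated DMSO wells for no effect and unstimulated DMSO wells for full effect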
HIF-2a block = inhibitors of HIF-2a | 0.72% of 360,000 active | AID 624352 | inhibition, % at 18.8 µM | 786-0 RCC cells HIF-2a reporter, luciferase luminescence, overnight;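 active means inhibition of the luminescence signal of 40% or more relative to plate controls, in a single-dose primary screen at 18.75 µM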
PAX8 reporter = lowers PAX8-driven luciferase in RMG-I cells; AID 652154; inhibition, % at 12.6 µM; RMG-I TPO-luciferase reporter, SteadyGlo, 24 h; 1.2% of 360,000 active;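 active means mean replicate inhibition at least 60% with every replicate also reaching 60%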;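 further: luciferase light reporting Pax8 driven TPO promoter activity; plate controls were median of neutral control wells for no effect and mitoxantrone controls for full effect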
EWS-Fli block = inhibitors of EWS/Fli oncoprotein transcriptional activity; AID 651661; 0.67% of 350,000 active; inhibition, % at 12.6 µM; A673 NR0B1-luciferase reporter, viability-normalised;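 active means mean inhibition of at least 50% after viability correction, with every replicate also passing that limit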;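 further: firefly luciferase signal divided by Alamar Blue viability fluorescence both relative to DMSO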
KKLEB tox = counter-screen for CF NF-kB inhibitors: cytotoxicity; KKLEB CF airway cells viability, ATPlite luminescence, overnight; hits give low values; cells stimulated with P. aeruginosa culture filtrate; activity change (cytotoxicity), % at 5 µM; 0.36% of 360,000 active; AID 602141;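 active means corrected activity change at or below -50% at 5 µM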
Starred values were filed as active, the others as inactive; ! = not confirmed by another sample. An excerpt weighted towards active compounds, which were near 2.1% of everything screened.

COc1ccc(OC)c(Nc2nc(N)nc(CCl)n2)c1 was read as CF NFkB block 12.3, HIF-2a block 18.0, PAX8 reporter 118.0*, EWS-Fli block inconclusive and KKLEB tox -2.4.
`COC(=O)[C@@]1(Sc2ccc(C)cc2)CC(=O)N(c2ccccc2)[C@@H]1c1ccccc1` gave HIF-2a block -24.9, PAX8 reporter 64.6* and EWS-Fli block -1.0.
Screening CC1(C)CCN2CCC(C)(C)c3c(O)ccc1c32 returned CF NFkB block 23.4, HIF-2a block 14.9, PAX8 reporter 83.9*, EWS-Fli block 32.7 and KKLEB tox -9.7.
`CCNC(=S)Nc1ccc2cn[nH]c2c1` gave CF NFkB block -1.8, HIF-2a block 5.4, PAX8 reporter -6.9 and KKLEB tox -0.6.
For CCCCCCN(C(=O)CCCCCN1C(=O)NC(c2cccc([N+](=O)[O-])c2)C(C(=O)OCc2ccccc2)=C1C)C(C(=O)NCCCC)c1ccc(OCC(=O)OC)c(C(=O)OC)c1 (stereo unspecified) the results were PAX8 reporter 49.0 and EWS-Fli block 69.4*.
CC(C)NC(=O)CN1C(=O)c2ccccc2S1(=O)=O was read as CF NFkB block 3.0, HIF-2a block 4.1, PAX8 reporter -8.5, EWS-Fli block 20.2 and KKLEB tox 1.8.
For COc1ccc2c3c(n(C)c2c1)[C@H](CO)N(CC1CC1)CC31CCN(Cc2ccc(F)cc2)CC1 the results were EWS-Fli block 27.4.
CCCCCn1c(N)c(-c2nc3ccccc3s2)c2c([N+](=O)[O-])nn(CC)c(=O)c21 was read as CF NFkB block 59.0*, HIF-2a block -11.4 and KKLEB tox -58.5*.
`COC(=O)c1c(N)sc(C(=O)NCCc2ccccc2)c1C` gave CF NFkB block -3.7, HIF-2a block 66.2*, PAX8 reporter 65.4*, EWS-Fli block 83.3* and KKLEB tox -19.8.
For C[C@@H]1CN([C@H](C)CO)C(=O)Cc2cc(NS(=O)(=O)c3cn(C)cn3)ccc2O[C@H]1CN(C)Cc1ccncc1 the results were PAX8 reporter 3.4 and EWS-Fli block 0.6.
Screening Cc1ccc(S(=O)(=O)CCSC(=N)N)cc1 returned CF NFkB block 1.6, HIF-2a block -3.8, PAX8 reporter 68.9*, EWS-Fli block 11.3 and KKLEB tox -6.2.
`CC(=O)NC(c1cccc([N+](=O)[O-])c1)c1ccc2cccnc2c1O` (stereo unspecified) gave CF NFkB block 0.6, HIF-2a block 10.2, PAX8 reporter 59.2, EWS-Fli block 36.2 and KKLEB tox -0.9.
For COc1ccc(OC)c(-c2cc(C(=O)Nc3sc4c(c3C#N)CCC(C)C4)c3ccccc3n2)c1 (stereo unspecified) the results were CF NFkB block 38.4, HIF-2a block 8.6 and KKLEB tox -51.5*.
COc1ccc(S(=O)(=O)N[C@H]2CC[C@@H](CC(=O)NCCc3ccccc3)O[C@H]2CO)cc1 was read as PAX8 reporter 0.3 and EWS-Fli block 0.3.
For Cc1ccc(-c2ccc3c(c2)O[C@H](CN(C)Cc2ccccn2)[C@@H](C)CN([C@@H](C)CO)S3(=O)=O)cc1 the results were EWS-Fli block 57.7*.
Screening COc1ccc2c3c([nH]c2c1)[C@@H](CO)N(Cc1ccncc1)CC31CCN(C(=O)CN(C)C)CC1 returned PAX8 reporter 11.0 and EWS-Fli block -3.6.
For Cc1cc(C)cc(OCc2nc3ncc(Br)cc3[nH]2)c1 the results were CF NFkB block 35.3, HIF-2a block 17.7, PAX8 reporter 22.9 and KKLEB tox -50.5*.
For CCC(=O)N1CC[C@@H]2[C@@H](CO)Nc3ccc(-c4ccc(C(=O)N(C)C)cc4)cc3[C@@H]21 the results were PAX8 reporter -3.8 and EWS-Fli block -6.6.
Cc1cc(N2CCN(c3ccc(C(F)(F)F)cc3[N+](=O)[O-])CC2)c2ccccc2n1 was read as CF NFkB block 4.0, HIF-2a block 17.0, PAX8 reporter 34.1, EWS-Fli block 29.9 and KKLEB tox 1.0.
Screening O=C(N/N=C\c1ccc(Cl)s1)c1ccc(Cn2cccn2)o1 returned CF NFkB block 0.7, HIF-2a block -16.2, PAX8 reporter 4.2, EWS-Fli block -23.6 and KKLEB tox -7.4.
COc1cc(OC)c2c(-c3cccc(-c4sccc4C(C)=O)c3)cc(=O)oc2c1 was read as CF NFkB block 59.9*, HIF-2a block -4.2, PAX8 reporter 84.4*, EWS-Fli block 55.8* and KKLEB tox -24.2.
`Nc1ccc2nc(-c3ccccc3)cnc2c1` gave CF NFkB block -15.6, HIF-2a block -250.3, PAX8 reporter -124.2, EWS-Fli block -49.4 and KKLEB tox -4.0.
For CC(C)(C)c1ccc(/C=N/Nc2cccc(C(=O)O)c2)cc1 the results were CF NFkB block -4.1, HIF-2a block 8.6, PAX8 reporter -20.9, EWS-Fli block 47.1 and KKLEB tox -4.1.
Screening CCN=C1S/C(=C\c2cn(C(C)=O)nc2-c2ccccc2)C(=O)N1CC returned CF NFkB block 28.0, HIF-2a block -12.3, PAX8 reporter 22.2 and KKLEB tox 2.5.
O=C(C[C@H]1CC[C@H]2[C@@H](COC[C@H](O)CN2C(=O)c2ccccc2F)O1)N1CCCCC1 was read as PAX8 reporter -8.0 and EWS-Fli block 2.7.
COc1ccccc1Nc1nc(N)nc(CCl)n1 was read as CF NFkB block 13.0, HIF-2a block 5.5, PAX8 reporter 105.4*, EWS-Fli block 57.2* and KKLEB tox -7.7.
Screening COc1ccccc1NC(=O)N1CCCCN2[C@@H](CO)[C@@H](c3ccc(C#CC4CCCC4)cc3)[C@@H]2C1 returned PAX8 reporter 59.1 and EWS-Fli block 71.1*.
For C[C@@H]1CN([C@H](C)CO)C(=O)c2cc(NS(=O)(=O)c3ccc(F)cc3)ccc2O[C@@H]1CN(C)Cc1ccc(C(F)(F)F)cc1 the results were PAX8 reporter 115.1* and EWS-Fli block 68.1*.
`Fc1cccc(CN2C[C@@H]3N[C@H](C2)C3c2ccc(-c3ccccc3)cc2)c1` (stereo partly specified) gave PAX8 reporter 89.0*! and EWS-Fli block -7.0.
Screening Cc1ccc(S(=O)(=O)N[C@H]2CC[C@@H](CCNC(=O)C3CCC3)O[C@@H]2CO)cc1 returned PAX8 reporter 10.4 and EWS-Fli block 3.1.
O=C(C(=Cc1ccc(F)cc1)c1ccccc1)c1ccc(O)cc1 was read as CF NFkB block -19.2, HIF-2a block -18.0, PAX8 reporter 11.7, EWS-Fli block -2.4 and KKLEB tox -0.7.
For CCCCn1cnc2c(c(-c3ccccc3)c(-c3ccccc3)n2Cc2ccco2)c1=N the results were CF NFkB block 8.5, HIF-2a block 14.5, PAX8 reporter 99.9*, EWS-Fli block 46.0 and KKLEB tox -8.5.
CC1=CC(=O)c2ccccc2C1=O was read as CF NFkB block 61.8*, HIF-2a block 5.7, PAX8 reporter 2.4, EWS-Fli block -4.8 and KKLEB tox -16.0.

Source: PubChem BioAssay
